Screening data (PubChem BioAssay)
Shown are actives, neighbours in structure and some others; about 1.4% of the full set was active somewhere.
MenB inh = blocks the Mycobacterium tuberculosis MenB enzyme; P9WNP5; MenB enzyme assay, absorbance read-out; inhibition, % (no concentration beside the values); hit rate 0.43% among 100,000; AID 540299; in the data active means inhibition above about 21%, passing the limit was not always enough
Polio RdRp inh = poliovirus RNA polymerase inhibition; P03300; poliovirus polymerase elongation, fluorescence polarization; stronger effect = lower value; % elongation, % (compound at 16.7 µg/mL); hit rate 0.66% among 150,000; in the data active means % elongation below about 90%
MbtI inh = inhibitors of Mycobacterium tuberculosis siderophore enzyme MbtI | P9WFX0 | purified MbtI enzyme, fluorescence intensity read-out | inhibition, % (test concentration not listed) | hit rate 0.89% among 100,000 | AID 493033; in the data active means inhibition mostly above about 56%, no sharp cut-off; inactive means mostly below about 77%
Target sequence (P9WFX0 whole entry, looked up): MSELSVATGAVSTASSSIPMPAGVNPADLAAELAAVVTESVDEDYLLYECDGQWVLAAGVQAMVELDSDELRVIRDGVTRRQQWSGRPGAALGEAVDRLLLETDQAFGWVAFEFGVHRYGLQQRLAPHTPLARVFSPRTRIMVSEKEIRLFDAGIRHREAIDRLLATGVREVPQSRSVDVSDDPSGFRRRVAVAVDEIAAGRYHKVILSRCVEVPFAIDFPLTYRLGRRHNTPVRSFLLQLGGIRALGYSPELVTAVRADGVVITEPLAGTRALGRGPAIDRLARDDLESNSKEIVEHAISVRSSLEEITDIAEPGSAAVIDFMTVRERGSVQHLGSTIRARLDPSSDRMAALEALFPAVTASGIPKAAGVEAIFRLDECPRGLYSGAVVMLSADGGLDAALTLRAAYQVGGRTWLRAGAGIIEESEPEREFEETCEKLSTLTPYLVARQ
AID504770 = E. coli YBA685 growth inhibition, screen for V. cholerae RctB inhibitors | E. coli YBA685 rctB-dependent plasmid, OD600 growth, 3 h; stronger effect = lower value | z-score (test concentration not listed) | hit rate 0.27% among 130,000 | AID 504770; in the data active means z-score below about -2, passing the limit was not always enough
An asterisk follows results filed as active; ! = not confirmed by another sample.

`O=C(O)CSCC(=O)Nc1ccc(Oc2ccc(OC(F)(F)F)cc2)cc1` gave AID504770 0.5.
For CCOC(=O)c1c(-c2ccccc2)csc1NC(=O)c1cc(-c2ccc(F)cc2)on1 the results were Polio RdRp inh 89*.
For CCOc1ccc(C(=O)c2c(N)c(-c3nc(-c4ccc5c(c4)OCO5)cs3)c3ccccn23)cc1 the results were Polio RdRp inh 105.
CCc1nn(CC(=O)Nc2cc(Cl)c(OC)cc2OC)c(=O)c2cc3sccc3n12 was read as AID504770 -0.35.
For O=C(O)c1ccc2[nH]c3c(c2c1)CSCC3 the results were MenB inh 0, Polio RdRp inh 84* and AID504770 -0.3.
For CC(C)CN(C(=O)c1ccncc1)c1nc2ccccc2s1 the results were MenB inh -7, Polio RdRp inh 87*, MbtI inh 71* and AID504770 -0.55.
Screening COCCCn1c(=O)c2ccccc2n(CC(N)=O)c1=O returned MenB inh 28*, Polio RdRp inh 101, MbtI inh 58 and AID504770 -0.5.
For Cc1cc2c(cc1S(=O)(=O)N1CCc3ccccc3C1)n(C)c(=O)c(=O)n2C the results were MenB inh -28, Polio RdRp inh 102, MbtI inh 71 and AID504770 0.95.
CC(=O)Nc1sc2c(c1CN1CCN(S(=O)(=O)c3ccccc3)CC1)CCCC2 was read as MenB inh -13, Polio RdRp inh 103, MbtI inh -14 and AID504770 0.15.
Screening O=C1C=CC(=O)C(C2=C3C(=O)N(Cc4ccccc4)CC(=O)N3CCC2)=C1 returned MenB inh 14, Polio RdRp inh 102, MbtI inh 100* and AID504770 -0.55.
For CCC(=O)NCc1nc(-c2ccccc2)no1 the results were MenB inh 16, Polio RdRp inh 102, MbtI inh 7 and AID504770 1.6.
`COc1cc(C#N)ccc1OCC(=O)NC(C)c1ccc2c(c1)OCO2` (stereo not drawn) gave MenB inh 9, Polio RdRp inh 101, MbtI inh 15 and AID504770 1.5.
Screening COC(=O)Cn1c(C(=O)OC)cc2c1ccn2-c1ccc(F)cc1 returned MenB inh 8, Polio RdRp inh 101, MbtI inh 89 and AID504770 0.1.
O=C1C2CCCCC2=NN1c1ccccc1 (stereo not drawn) was read as MenB inh -18, Polio RdRp inh 101, MbtI inh 71* and AID504770 -1.5.
For N#Cc1cc(-c2ccc(Cl)cc2)no1 the results were MenB inh -18, Polio RdRp inh 104, MbtI inh -16 and AID504770 -2.5*.
`Cc1ccccc1NC(=O)CCC(=O)O` gave MenB inh 11, Polio RdRp inh 102, MbtI inh 9 and AID504770 1.6.
CCSc1nnc(-c2c[nH]c3ccccc23)n1-c1ccc(OC)cc1 was read as AID504770 -0.3.
For O=C(NCc1ccc2c(c1)OCO2)c1ccc2c(=O)n(CCC3=CCCCC3)c(=O)[nH]c2c1 the results were MenB inh -19, Polio RdRp inh 101, MbtI inh -41 and AID504770 -1.9.
O=C1CCCCCN1Cc1n[nH]c(=S)o1 was read as MenB inh -28, Polio RdRp inh 82*, MbtI inh 74* and AID504770 -0.5.
Screening CCOC(=O)CCN1C(=O)c2ccccc2C1=O returned MenB inh 1, Polio RdRp inh 107, MbtI inh -1 and AID504770 1.3.
For Cc1ccc(C(C(=O)NC2CCCCC2)N(C(=O)C2COc3ccccc3O2)c2ccc3c(c2)OCO3)o1 (stereo not drawn) the results were MenB inh -39, Polio RdRp inh 104, MbtI inh -12 and AID504770 -0.55.
`O=C1c2ccccc2C(=O)N1CCCc1nn2c(-c3cccnc3)nnc2s1` gave MenB inh -17, Polio RdRp inh 105, MbtI inh 64* and AID504770 -0.65.
For O=C(c1ccccc1)N(Cc1cccnc1)Cc1ccc(Cl)cc1Cl the results were AID504770 0.1.
For N/C(=N\O)c1cccc(/C(N)=N/O)n1 the results were MenB inh 47*, Polio RdRp inh 113 and AID504770 -0.75.
For Cn1ccccc1=S the results were MenB inh -12, Polio RdRp inh 101, MbtI inh 24 and AID504770 0.95.
Screening COC(=O)C1=C(Nc2ccccc2NS(=O)(=O)c2ccc(Cl)cc2)CSC1 returned AID504770 1.4.
Screening Cc1ccc(NC2=C(c3ccc(C(F)(F)F)cc3)C(=O)c3ccccc32)cc1C returned Polio RdRp inh 81*.
Screening NC(=O)c1ccccc1NCC(=O)c1ccc(Cl)cc1 returned AID504770 -2.2*.
For NC(=O)CCNC12CC3CC(CC(C3)C1)C2 the results were MenB inh -11, Polio RdRp inh 104 and AID504770 -0.6.
`CNc1ccc2cccc(O)c2n1` gave MenB inh -11, Polio RdRp inh 102, MbtI inh -34 and AID504770 -3.3*.
Screening O=c1oc2c(O)c(O)cc3c(=O)oc4c(O)c(O)cc1c4c23 returned MenB inh -5, Polio RdRp inh 83*, MbtI inh 26 and AID504770 0.1.
Screening Cc1c(-c2ccccc2)nc2ccccc2c1C(=O)O returned MenB inh 34*, Polio RdRp inh 103, MbtI inh -3 and AID504770 1.2.
`CC(O)c1nc2cc3ccccc3cc2[nH]1` (stereo not drawn) gave MenB inh 34*, Polio RdRp inh 102, MbtI inh 89 and AID504770 1.5.
For CN(N)P(=S)(c1ccccc1)N(C)N the results were MenB inh 4, Polio RdRp inh 76*, MbtI inh 93* and AID504770 1.4.
`Cc1ccc(C(=O)Nc2c(C(C)(C)C)nn(C)c2C(C)(C)C)cc1` gave MenB inh -1, Polio RdRp inh 104, MbtI inh 6 and AID504770 1.9.
`O=C1C=CC(=O)N1c1cccc2ccccc12` gave Polio RdRp inh 101, MbtI inh 89* and AID504770 -0.6.
Screening O=C(CSC1=Nc2ccccc2C2CC=NN12)Nc1ccc2c(c1)CCC2 (stereo not drawn) returned MenB inh -124, Polio RdRp inh 3.0*, MbtI inh 17 and AID504770 0.25.
Screening Nn1c(SCc2ccccc2)n[nH]c1=S returned MenB inh -5, Polio RdRp inh 96, MbtI inh 70* and AID504770 -0.3.
`Cc1cc(NNS(=O)(=O)c2ccc(CCC(=O)O)cc2)n2ncnc2n1` gave MenB inh 7, Polio RdRp inh 105, MbtI inh 17 and AID504770 1.2.
`O=C(NCc1ccncc1)c1ccc(N2CCCCS2(=O)=O)cc1` gave MenB inh -24, Polio RdRp inh 107, MbtI inh 2 and AID504770 0.95.
CCOC(=O)c1[nH]c(CSc2cccc[n+]2[O-])c(C(=O)OCC)c1C was read as MenB inh -30, Polio RdRp inh 66*, MbtI inh 37 and AID504770 -1.2.
For CSc1s[nH]c(=O)c1C#N the results were MenB inh 9, Polio RdRp inh 86* and AID504770 -1.
`O=C(CNS(=O)(=O)c1ccccc1)Nc1ccc2c(c1)OCO2` gave MenB inh 56*, Polio RdRp inh 103, MbtI inh 4 and AID504770 0.8.
